Here are results for 40 compounds from PubChem BioAssay (Tox21).

The structures appear in SMILES notation. Activity calls are given as the source filed them. Calls follow the shape of the dose curve; as a rule, active = well fitted curve in the direction sought with a large enough effect in the repeat runs; inconclusive = weak or mixed curves; inactive = flat fitted curve, though single readings scatter.
% is scaled to controls: 0 for no effect and ±100 for the full control effect.

This assay can be described thus: qHTS assay to test for compound auto fluorescence at 590 nm (red) in HepG2 cell free culture (AID 720684). To be noted: cell-free medium autofluorescence, red 540/590 nm; series mostly up to 91.3 µM. The source says: U.S. Tox21 Program National Center for Advancing Translational Sciences [NCATS] NIH Chemical Genomics Center [NCGC] U.S. Environmental Protection Agency [EPA] National Institutes of Environmental Health Sciences [NIEHS] National Toxicology Program [NTP] U.S. Food and Drug Administration [FDA] Tox21 Assay Overview: Compound auto fluorescence often interferes with screening of the compound library against various biological targets and signaling pathways. Some of these compounds may have fluorophoric properties. Such properties may interfere with the assay outputs resulting in false positives and/or negatives. To decrease such complications and ensure the compound activities are relevant in terms of biological response, the Tox21 10K compound library was screened for auto fluorescence. From the fluorophores used as reporter signals in our screening assays, the auto fluorescence equivalencies of compounds against three fluorophores have been evaluated: Triamterene, Fluorescein and Rose Bengal sodium for blue, green and red fluorescence, respectively. The fluorescence intensities were measured using Excitation/Emission wavelengths at 405/460nm, 485/535nm and 540/590nm for blue, green and red labels, respectively. This assay includes the red fluorescence data.
Tox21 Assay Protocol Summary: 5 uL of culture medium (MEM containing 10% FBS) per well was dispensed into black wall/clear bottom 1536-well plates using a Multidrop Combi Dispenser (ThermoFisher Scientific, Waltham, MA). After 23 nL compound or DMSO vehicle was transferred into assay plate by a pintool work station (Kalypsys, San Diego, CA), fluorescence intensities in the assay plates were measured by an Envision (PerkinElmer, Shelton, CT) plate reader using three labels for measuring blue, green and red fluorescence at […] 460, 535 and 590nm respectively.
`CC(O)CN` (stereo not given): the outcome was inactive.

Turning to `CCCCCCC/C=C/C=O`, the outcome was inactive. As for `O=C1C=CCCC1`, the outcome was inactive. On to `CCCCC(CC)COCCC#N` (stereo not given), for which the compound was classed as inactive.

As for `OCCc1ccncc1`, the result was inactive. Regarding `O=C1OC(=O)C2CC=CCC12` (stereo not given), the result was inactive. `O=C(NC1CCN(CCc2c[nH]c3ccccc23)CC1)c1ccccc1`: the compound was called inactive. For the compound `O=P(c1ccccc1)(c1ccccc1)c1ccccc1`, the compound was classed as inactive. For `O=C(O)c1ccc2cc(O)ccc2c1`, the outcome was inactive. On the same count and under the same terms, to `NC(=O)c1ccccc1` belongs “inactive”; to `CCCCCCCCOCCCN`, “inactive”; to `CCOC(OCC)OCC`, “inactive”. Still for that read-out and setting: then `CC/C=C/CCO`, with “inactive”. Consider `Cc1c(Nc2ncccc2C(=O)O)cccc1C(F)(F)F`, for which the fluorescence, % of Rose Bengal was 0.0144% [at 18.6 µM] (inactive). Turning to `CC(C)(Cc1c[nH]c2ccccc12)NCC(O)COc1ccccc1C#N` (stereo not given), the outcome was inactive. Take `CC(=O)Oc1cccc2c1C(=O)c1c(OC(C)=O)cc(C(=O)O)cc1C2=O`: the compound was called inactive. With `O=C(N[C@@H](Cc1ccccc1)[C@@H](O)C(=O)N1C[C@@H](O)[C@@H](O)C1)c1cc2cc(Cl)ccc2[nH]1`, the compound was called inactive.

Regarding `CCn1nc(Cc2ccccc2)cc1C1CCN(C[C@H]2C[C@H](N(C)[C@@H](C(=O)O)C(C)C)C[C@@H]2c2cccc(F)c2)CC1`, the compound was called inactive.

`CC[C@H](NC(C)C)[C@H](O)c1ccc(O)c2[nH]c(=O)ccc12`: the compound was called inactive. Same read-out and setting: to `CCCCCCOC(=O)c1ccccc1` belongs “inactive”.

In the case of `CCN(CCCCOC(=O)c1ccc(OC)c(OC)c1)C(C)Cc1ccc(OC)cc1` (stereo not given), the fluorescence, % of Rose Bengal is 0.006% [at 18.6 µM] (inactive). In the case of `O=c1c2ccccc2oc2ccccc12`, the outcome was inactive. As to `C=Cc1ccc(C=C)cc1`, the compound was classed as inactive. Same read-out and setting: then `Nc1ncnc2c1ncn2[C@@H]1O[C@H](CO)[C@@H](O)[C@H]1O`, with “inactive”; and `C/C=C1\[C@H]2C=C(C)C[C@]1(N)c1ccc(=O)[nH]c1C2`, with “inactive”. For the compound `Nc1ccc(F)cc1F`, the compound was classed as inactive. Still for that read-out and setting: then `O=C(OCCCCCOC(=O)c1ccccc1)c1ccccc1`, with “inactive”; and `CC(=O)Nc1ccn(C2COC(COC(=O)c3ccccc3)O2)c(=O)n1` (stereo not given), with “inactive”; and `COc1ccc(/C=C/S(=O)(=O)NC(=O)c2ccc(C)cc2Cl)cc1`, with “inactive”.

`O=[N+]([O-])c1cccc(I)c1`: the compound was classed as inactive. As to `CC(C)C[C@H](NC(=O)[C@H](Cc1ccccc1)NC(=O)c1cnccn1)B(O)O`, the call was inactive. Take `Cc1cc(N)n(-c2ccccc2)n1`: the compound was called inactive. In the case of `CCCCOC(=O)CC#N`, the result was inactive. The same measure, in the same setting: then `COc1cc(C)c(Cc2cnc(N)nc2N)cc1OC`, with “inactive”; and `C=CC(=O)OCCCCCCCCCC`, with “inactive”; and `Nc1cccc2c(=O)[nH][nH]c(=O)c12`, with “inactive”.

For the compound `CCCCOC(=O)C(C)Oc1ccc(Oc2ccc(C(F)(F)F)cn2)cc1` (stereo not given), the result was inactive. The same measure, in the same setting: then `C=CC(C)CCC=C(C)C` (stereo not given), with “inactive”; and `CCc1ccc(C(=O)C(C)CN2CCCCC2)cc1` (stereo not given), with “inactive”; and `O=C1c2ccccc2C(=O)c2c1ccc(O)c2O`, with “inactive”.
